What all share (settings): mRNA level, 48 h; actives raise or lower the signal
Read-out in test [1]: Tumor necrosis factor receptor superfamily member 6 (Homo sapiens) (UniProt P25445)
The test is described as follows: LTEA_HepaRG_FAS: Life Technologies and Expression Analysis (LTEA) Assay for Fas cell surface death receptor (FAS) using HepaRG (AID 2283447). The method in brief:
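Differentiated HepaRG cells in serum-free induction medium were exposed 48 h to 8 half-log concentrations up to 100 uM in 0.5% DMSO, in duplicate. FAS mRNA was measured by qRT-PCR normalised to ACTB, GAPDH and POLR2A; bidirectional fit versus DMSO.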

Read-out in test [2]: Fatty acid synthase (Homo sapiens) (UniProt P49327)
The test is described as follows: LTEA_HepaRG_FASN: Life Technologies and Expression Analysis (LTEA) Assay for Fatty Acid Synthase (FASN) using HepaRG (AID 2283448).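 On AC50: differentiated human HepaRG liver cells in serum-free induction medium.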 The method in brief:
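In human HepaRG cultures, 48 h chemical exposure (up to 100 uM, 0.5% DMSO) preceded TaqMan qRT-PCR of FASN.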

Read-out in test [3]: Cyclin Dependent Kinase Inhibitor 1A (CDKN1A), CDKN1A (gene 1026)
The test can be described thus: LTEA_HepaRG_CDKN1A: Life Technologies and Expression Analysis (LTEA) Assay for Cyclin Dependent Kinase Inhibitor 1A (CDKN1A) using HepaRG (AID 2283450). In a few lines:
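Gain or loss of CDKN1A transcript is scored by bidirectional fitting against 0.5% DMSO vehicle. Human HepaRG cultures receive chemicals for 48 h across an 8-point series peaking at 100 uM; expression comes from qRT-PCR.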

Read-out in test [4]: Cyclin D1 (CCND1), CCND1 (gene 595)
The test is described as follows: LTEA_HepaRG_CCND1: Life Technologies and Expression Analysis (LTEA) Assay for Cyclin D1 (CCND1) using HepaRG (AID 2283451). In a few lines: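 Expression change is measured by qRT-PCR in HepaRG cells after 48 h treatment across eight concentrations topping at 100 uM, with duplicate wells and DMSO (0.5%) serving as baseline for bidirectional fitting.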

Read-out in test [5]: catalase (CAT), CAT (gene 847)
The test can be described thus: LTEA_HepaRG_CAT: Life Technologies and Expression Analysis (LTEA) Assay for catalase (CAT) using HepaRG (AID 2283452). The method in brief:
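HepaRG cells in serum-free induction medium, 0.5% DMSO vehicle, exposed 48 h in duplicate over 8 half-log concentrations from 100 uM. CAT mRNA measured by qRT-PCR, normalized to ACTB, GAPDH, POLR2A; bidirectional fit versus DMSO.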

Read-out in test [6]: flavin-containing dimethylaniline monooxygenases 3 (FMO3), FMO3 (gene 2328)
The test is described as follows: LTEA_HepaRG_FMO3: Life Technologies and Expression Analysis (LTEA) Assay for flavin-containing dimethylaniline monooxygenases 3 (FMO3) using HepaRG (AID 2283453).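 On AC50: differentiated human HepaRG liver cells in serum-free induction medium.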 In a few lines:
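Eight-point concentration-response in serum-free HepaRG cultures (top 100 uM, 0.5% DMSO, 48 h). Read-out: FMO3 mRNA level normalized to three endogenous control genes, fitted bidirectionally versus vehicle.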

Read-out in test [7]: CFLAR gene, CFLAR (gene 8837)
The test is described as follows: LTEA_HepaRG_CFLAR: Life Technologies and Expression Analysis (LTEA) Assay for CFLAR gene using HepaRG (AID 2283455). In a few lines:
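qRT-PCR read-out (Fluidigm/TaqMan) of CFLAR mRNA, normalized to three housekeeping genes, in differentiated human HepaRG cells after 48 h chemical exposure; 8-point half-log series from 100 uM in 0.5% DMSO; bidirectional curve fitting versus DMSO.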

Read-out in test [8]: Forkhead box O1 (FOXO1), FOXO1 (gene 2308)
The test can be described thus: LTEA_HepaRG_FOXO1: Life Technologies and Expression Analysis (LTEA) Assay for Forkhead box O1 (FOXO1) using HepaRG (AID 2283456). The method in brief: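 HepaRG, 48 h exposure, 8-pt half-log series from 100 uM in 0.5% DMSO, duplicates; Fluidigm qRT-PCR mRNA, housekeeping-normalised; bidirectional fit vs DMSO baseline.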

Read-out in test [9]: growth arrest and DNA damage 45 (GADD45A), GADD45A (gene 1647)
The test is described as follows: LTEA_HepaRG_GADD45A: Life Technologies and Expression Analysis (LTEA) Assay for growth arrest and DNA damage 45 (GADD45A) using HepaRG (AID 2283458). In a few lines: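 Eight-point concentration-response in HepaRG cells: 48 h chemical exposure, 0.5% DMSO vehicle, top dose 100 uM. Normalized qRT-PCR mRNA readout with bidirectional fitting relative to DMSO.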

Read-out in test [10]: Forkhead box O3 (FOXO3), FOXO3 (gene 2309)
The test is described as follows: LTEA_HepaRG_FOXO3: Life Technologies and Expression Analysis (LTEA) Assay for Forkhead box O3 (FOXO3) using HepaRG (AID 2283459). In a few lines: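 qRT-PCR readout of FOXO3 transcript, normalized to three housekeeping genes (ACTB, GAPDH, POLR2A); gain or loss fitted against 0.5% DMSO vehicle. HepaRG cells, 48 h chemical exposure, 8-point half-log series, top 100 uM.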

Read-out in test [11]: ABC Transporter (ABCB1), ABCB1 (gene 5243)
The test is described as follows: LTEA_HepaRG_ABCB1: Life Technologies and Expression Analysis (LTEA) Assay for ABC Transporter (ABCB1) using HepaRG (AID 2283460). In a few lines: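 HepaRG, 48 h exposure, 8-pt half-log series from 100 uM, 0.5% DMSO vehicle, duplicates. Readout: ABCB1 transcript by Fluidigm TaqMan qRT-PCR, housekeeping-normalized; bidirectional curve fit vs DMSO baseline.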

Read-out in test [12]: growth arrest and DNA damage 45 (GADD45B), GADD45B (gene 4616)
The test can be described thus: LTEA_HepaRG_GADD45B: Life Technologies and Expression Analysis (LTEA) Assay for growth arrest and DNA damage 45 (GADD45B) using HepaRG (AID 2283461). In a few lines:
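Human HepaRG monolayers receive chemicals for 48 h at eight half-log concentrations, highest 100 uM, in 0.5% DMSO. Expression is measured by TaqMan qRT-PCR and normalized to ACTB, GAPDH and POLR2A.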

Read-out in test [13]: ABC Transporter (ABCC3), ABCC3 (gene 8714)
The test is described as follows: LTEA_HepaRG_ABCC3: Life Technologies and Expression Analysis (LTEA) Assay for ABC Transporter (ABCC3) using HepaRG (AID 2283462). The method in brief: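 Transcriptional change of ABCC3 in HepaRG after 48 h treatment, determined by qRT-PCR normalized to endogenous controls. Concentrations spanned eight half-log steps to 100 uM in 0.5% DMSO.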

Read-out in test [14]: ABC Transporter (ABCB11), ABCB11 (gene 8647)
The test is described as follows: LTEA_HepaRG_ABCB11: Life Technologies and Expression Analysis (LTEA) Assay for ABC Transporter (ABCB11) using HepaRG (AID 2283463). The method in brief: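 HepaRG, 48 h exposure, 8-pt half-log CRC top 100 uM, 0.5% DMSO vehicle, duplicates. Readout: TaqMan qRT-PCR of ABCB11 mRNA, housekeeping-normalized (ACTB/GAPDH/POLR2A). Bidirectional fit vs DMSO baseline.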

Read-out in test [15]: ABC Transporter (ABCC2), ABCC2 (gene 1244)
The test can be described thus: LTEA_HepaRG_ABCC2: Life Technologies and Expression Analysis (LTEA) Assay for ABC Transporter (ABCC2) using HepaRG (AID 2283464). In a few lines: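 After plating and 48 h culture, HepaRG medium is replaced with serum-free induction medium and chemicals are added (8 concentrations, max 100 uM, 0.5% DMSO) for 48 h. Total RNA then undergoes qRT-PCR for ABCC2 with housekeeping normalization.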

Read-out in test [16]: Broad substrate specificity ATP-binding cassette transporter ABCG2 (Homo sapiens) (UniProt Q9UNQ0)
The test is described as follows: LTEA_HepaRG_ABCG2: Life Technologies and Expression Analysis (LTEA) Assay for ABC Transporter (ABCG2) using HepaRG (AID 2283465). In a few lines:
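HepaRG, 48 h exposure, 8-pt half-log series from 100 uM, 0.5% DMSO vehicle, duplicates. Readout: ABCG2 transcript by qRT-PCR (Fluidigm array), housekeeping-normalized; bidirectional curve fit relative to DMSO baseline.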

Read-out in test [17]: Cyclin D2 (CCND2), CCND2 (gene 894)
The test can be described thus: LTEA_HepaRG_CCND2: Life Technologies and Expression Analysis (LTEA) Assay for Cyclin D2 (CCND2) using HepaRG (AID 2283449).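 Further: CCND2 transcript measured by TaqMan qRT-PCR and normalised to three housekeeping genes.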 The method in brief:
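HepaRG, 48 h dosing, 8-pt half-log curve from 100 uM, 0.5% DMSO; duplicate wells. Readout: CCND2 transcript by microfluidic qRT-PCR, housekeeping-normalised; bidirectional fit vs DMSO baseline.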

For orientation: AC50 means the concentration giving half of the maximal activity seen.

Activity calls are given as the source filed them. How the source made its calls: active means hit-call score of the fitted dose curve at least 0.9, where 1 is the maximum; inactive means score below 0.9.

Chain of Fatty acid synthase (Homo sapiens) (P49327 whole entry, looked up): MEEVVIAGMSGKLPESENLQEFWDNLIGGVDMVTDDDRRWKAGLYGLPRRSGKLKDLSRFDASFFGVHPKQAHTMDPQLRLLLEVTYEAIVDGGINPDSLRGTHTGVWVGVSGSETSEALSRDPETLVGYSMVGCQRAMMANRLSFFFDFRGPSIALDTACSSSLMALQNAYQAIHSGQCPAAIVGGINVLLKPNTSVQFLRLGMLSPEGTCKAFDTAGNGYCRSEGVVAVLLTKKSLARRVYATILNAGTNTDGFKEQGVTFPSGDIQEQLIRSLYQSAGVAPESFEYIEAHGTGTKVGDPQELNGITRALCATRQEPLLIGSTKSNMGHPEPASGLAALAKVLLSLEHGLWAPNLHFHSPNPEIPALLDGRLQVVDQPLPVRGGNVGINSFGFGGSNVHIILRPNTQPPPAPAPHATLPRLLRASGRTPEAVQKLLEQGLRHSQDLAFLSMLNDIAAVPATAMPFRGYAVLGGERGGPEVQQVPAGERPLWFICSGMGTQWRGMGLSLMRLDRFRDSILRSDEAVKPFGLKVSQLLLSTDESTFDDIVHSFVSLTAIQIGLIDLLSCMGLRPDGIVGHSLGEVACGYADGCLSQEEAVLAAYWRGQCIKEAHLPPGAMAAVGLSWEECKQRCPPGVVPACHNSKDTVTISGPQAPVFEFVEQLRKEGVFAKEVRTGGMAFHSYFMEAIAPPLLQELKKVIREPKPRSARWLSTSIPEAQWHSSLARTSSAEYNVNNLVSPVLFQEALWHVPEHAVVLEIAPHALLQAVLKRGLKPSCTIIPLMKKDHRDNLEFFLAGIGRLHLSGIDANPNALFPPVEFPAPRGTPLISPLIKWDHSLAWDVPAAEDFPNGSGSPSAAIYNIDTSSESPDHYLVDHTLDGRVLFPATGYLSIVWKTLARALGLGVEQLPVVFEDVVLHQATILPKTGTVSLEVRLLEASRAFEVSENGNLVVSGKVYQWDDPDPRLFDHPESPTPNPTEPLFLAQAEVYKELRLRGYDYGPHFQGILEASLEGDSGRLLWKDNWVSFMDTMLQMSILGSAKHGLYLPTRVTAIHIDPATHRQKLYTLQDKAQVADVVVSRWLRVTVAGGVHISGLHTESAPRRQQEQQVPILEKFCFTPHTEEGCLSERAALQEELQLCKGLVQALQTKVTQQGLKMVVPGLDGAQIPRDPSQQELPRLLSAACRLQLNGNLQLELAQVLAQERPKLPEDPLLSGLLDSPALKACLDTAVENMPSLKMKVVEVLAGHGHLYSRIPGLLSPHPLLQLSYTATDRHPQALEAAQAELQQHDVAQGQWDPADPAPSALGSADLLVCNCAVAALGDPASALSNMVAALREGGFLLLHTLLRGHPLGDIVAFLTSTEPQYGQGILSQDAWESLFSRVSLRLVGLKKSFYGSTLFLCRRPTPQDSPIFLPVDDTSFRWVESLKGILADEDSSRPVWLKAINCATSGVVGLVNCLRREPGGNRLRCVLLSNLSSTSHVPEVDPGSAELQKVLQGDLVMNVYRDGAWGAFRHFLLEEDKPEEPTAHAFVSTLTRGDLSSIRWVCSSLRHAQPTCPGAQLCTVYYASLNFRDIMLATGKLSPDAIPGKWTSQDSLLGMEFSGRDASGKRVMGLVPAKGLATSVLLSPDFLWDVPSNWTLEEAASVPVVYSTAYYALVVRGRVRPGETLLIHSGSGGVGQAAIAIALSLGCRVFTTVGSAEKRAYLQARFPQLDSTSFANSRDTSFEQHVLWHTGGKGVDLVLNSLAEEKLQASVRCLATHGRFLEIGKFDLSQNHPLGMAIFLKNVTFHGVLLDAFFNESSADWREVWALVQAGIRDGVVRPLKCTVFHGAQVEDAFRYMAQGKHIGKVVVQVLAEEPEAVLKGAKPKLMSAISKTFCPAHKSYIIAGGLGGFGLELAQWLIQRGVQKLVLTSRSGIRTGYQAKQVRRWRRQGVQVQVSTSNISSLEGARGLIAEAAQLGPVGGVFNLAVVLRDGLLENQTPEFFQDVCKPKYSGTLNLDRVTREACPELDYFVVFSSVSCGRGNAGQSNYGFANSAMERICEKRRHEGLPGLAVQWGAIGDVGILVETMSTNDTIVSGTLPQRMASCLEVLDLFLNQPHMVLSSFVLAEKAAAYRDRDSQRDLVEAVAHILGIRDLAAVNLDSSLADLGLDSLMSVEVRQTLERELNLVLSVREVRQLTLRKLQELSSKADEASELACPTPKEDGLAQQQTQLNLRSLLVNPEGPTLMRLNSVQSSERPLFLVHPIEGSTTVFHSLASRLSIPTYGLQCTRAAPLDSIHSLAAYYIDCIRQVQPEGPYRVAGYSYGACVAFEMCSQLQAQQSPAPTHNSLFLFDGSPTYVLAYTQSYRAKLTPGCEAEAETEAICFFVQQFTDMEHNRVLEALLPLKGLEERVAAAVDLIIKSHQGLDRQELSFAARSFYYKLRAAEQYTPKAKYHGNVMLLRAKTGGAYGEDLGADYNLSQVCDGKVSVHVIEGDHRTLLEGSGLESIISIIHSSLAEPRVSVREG
Chain of Broad substrate specificity ATP-binding cassette transporter ABCG2 (Homo sapiens) (Q9UNQ0 whole entry, looked up): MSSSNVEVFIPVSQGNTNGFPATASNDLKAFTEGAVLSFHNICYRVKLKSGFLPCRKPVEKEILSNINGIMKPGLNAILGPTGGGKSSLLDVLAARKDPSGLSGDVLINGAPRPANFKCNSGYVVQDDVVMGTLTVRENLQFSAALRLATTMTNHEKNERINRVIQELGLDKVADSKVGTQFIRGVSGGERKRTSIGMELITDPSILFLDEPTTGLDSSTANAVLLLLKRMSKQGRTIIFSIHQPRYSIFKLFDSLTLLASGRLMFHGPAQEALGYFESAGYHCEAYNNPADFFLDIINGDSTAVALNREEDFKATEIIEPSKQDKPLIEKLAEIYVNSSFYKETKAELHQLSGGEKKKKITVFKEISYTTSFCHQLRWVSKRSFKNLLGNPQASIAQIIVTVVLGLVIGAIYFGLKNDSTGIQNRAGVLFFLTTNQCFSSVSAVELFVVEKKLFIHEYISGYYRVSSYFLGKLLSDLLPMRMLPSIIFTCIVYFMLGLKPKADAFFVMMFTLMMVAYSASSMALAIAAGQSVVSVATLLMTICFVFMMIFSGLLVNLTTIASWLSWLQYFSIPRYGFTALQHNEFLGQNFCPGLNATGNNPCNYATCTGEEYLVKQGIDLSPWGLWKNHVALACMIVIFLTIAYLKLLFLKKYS

For `O=C1NS(=O)(=O)c2ccccc21`, the result in test [1], in test [2], in test [3], in test [4], in [5] and in [6] was inactive. Besides, the molecule was classed as inactive in [7], in [8], in test [9], in test [10], in test [11] and in test [12]. The molecule was called inactive in test [13], in test [14], in test [15] and in [16].

Consider `O=C(c1ccccc1)c1ccccc1`, for which the outcome in test [1], in [2], in test [17], in test [3], in test [4] and in test [5] was inactive. The molecule was classed as inactive in test [6], in [7], in [8], in test [9], in test [10] and in [11]. The molecule was classed as inactive in test [12], in test [13], in [14], in [15] and in test [16].

As for `CS(=O)(=O)c1ccc([C@@H](CC2CCCC2)C(=O)Nc2cnccn2)cc1Cl`, the molecule was called inactive in test [1], in test [4], in [7], in test [8], in test [10] and in test [12]. Further, the molecule was classed as inactive in test [13] and in test [15]. Moreover, the AC50 is 50 µM (active) in test [2]; 50 µM (active) in [3]; 83.3 µM (active) in [5]; 78.6 µM (active) in test [6]; 9.92 µM (active) in test [9]; 12.8 µM (active) in [16].

Consider `CCCCC(CC)C(=O)O` (stereo not drawn), for which the result in [1], in test [2], in test [3], in test [4], in test [5] and in test [7] was inactive. In addition, the call in test [9], in test [10], in [11], in [12], in test [13] and in [14] was inactive. In addition, the call in [15] and in [16] was inactive.

For `CCCCC=O`, the outcome in test [1], in [2], in [17], in test [3], in test [4] and in [5] was inactive. In addition, the molecule was classed as inactive in [6], in test [7], in [8], in test [9], in [10] and in test [11]. Moreover, the outcome in [12], in test [13], in test [14], in test [15] and in test [16] was inactive.

The record behind these values is PubChem BioAssay (EPA / NIEHS).
